The values below come from PubChem BioAssay AID624040 (The Scripps Research Institute Molecular Screening Center, 2012).

Screen size: about 360,000 compounds; about 2,100 (0.58%) were called active. The list comes from a sample in which actives are over-represented; it also holds similar structures and randomly drawn compounds. Values without a mark were called inactive.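 How the source made its calls: active means inhibition above a per-plate cutoff, the mean of that plate's test compounds plus 3 SD (cut at about 27% in these data); inactive means the rest.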

The target in this experiment is Muscarinic acetylcholine receptor M5 (Homo sapiens) (UniProt P08912). The experiment is described as follows: CHRM5 blockers of acetylcholine calcium response – CHO cells, Fluo-8 calcium fluorescence, primary screen (AID 624040).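 Further: 0% = acetylcholine EC80 with DMSO and 100% = DMSO without agonist.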 The note with it: CHO-hM5 cells, ACh EC80, at 3 µM, stronger effect = higher value.
Chain of Muscarinic acetylcholine receptor M5 (Homo sapiens) (P08912 whole entry, looked up): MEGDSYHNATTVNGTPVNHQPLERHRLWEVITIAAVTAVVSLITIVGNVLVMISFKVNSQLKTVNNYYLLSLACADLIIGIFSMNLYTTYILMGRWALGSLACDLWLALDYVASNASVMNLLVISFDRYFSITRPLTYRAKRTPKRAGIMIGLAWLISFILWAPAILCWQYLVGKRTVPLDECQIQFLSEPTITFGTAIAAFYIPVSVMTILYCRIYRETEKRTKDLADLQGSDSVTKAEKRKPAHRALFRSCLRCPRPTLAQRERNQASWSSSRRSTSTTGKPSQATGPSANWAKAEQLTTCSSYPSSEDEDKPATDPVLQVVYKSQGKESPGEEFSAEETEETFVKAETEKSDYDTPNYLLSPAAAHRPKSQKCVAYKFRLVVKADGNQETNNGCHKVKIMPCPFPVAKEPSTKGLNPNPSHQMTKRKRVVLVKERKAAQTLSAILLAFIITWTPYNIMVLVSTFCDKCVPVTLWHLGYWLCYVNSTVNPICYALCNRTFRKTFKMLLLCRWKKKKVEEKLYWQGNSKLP
Broadly, the inhibition is the relative decrease from the control value, in per cent. Take `O=C(CSc1nccn1-c1cccc(F)c1)NC1CCCC1`: the inhibition is 0.21%.

With `CN(C)C(=O)c1ccc(NC(=O)c2ccccc2-c2ccccc2)cc1`, the inhibition is 12.5%.

As to `O=C(Nc1ccc(OC(F)(F)F)cc1)c1ccc2c(c1)no[n+]2[O-]`, the inhibition was 28.2% (active).

Consider `Cc1cccc(C)c1NC(=O)C(c1ccc(C(F)(F)F)cc1)n1c(=O)c(-c2ccco2)nc2ccccc21` (stereo unspecified), for which the inhibition is -5.75%.

Consider `Cn1c(CCCOc2ccc(Cl)cc2Cl)n[nH]c1=S`, for which the inhibition is 6.7%.

Regarding `CC1(C)CC(N2CCN(C(c3ccccc3)c3ccccc3)CC2)=CC(=[N+]2CCCCC2)C1`, the inhibition is 31.9% (active).

For `CN(C(=O)CN1CCN(c2cc(-c3ccc(OCc4ccccc4)cc3)ncn2)CC1)c1ccccc1`, the inhibition was 27.1% (active).

Regarding `COc1ccc(NC(=O)/C(Cl)=C(/Cl)S(=O)Cc2ccc(C)cc2)cn1` (stereo unspecified), the inhibition was 34.9% (active).

For `O=C(O)CCC(=O)Nc1ccc(OCC2CCCO2)cc1` (stereo unspecified), the inhibition is -4.56%.

Turning to `Cc1ccc(C)c2[nH]c(=O)c(CCNC(=O)c3cccs3)cc12`, the inhibition is 2.31%.

As to `COc1cc(OC)cc(C(=O)NC(=S)N2CCN(c3ccc(C(F)(F)F)cc3[N+](=O)[O-])CC2)c1`, the inhibition is 18.9%.

For `O=C(NCc1ccco1)C(c1ccncc1)N(C(=O)Cn1nnc2ccccc21)c1ccccc1` (stereo unspecified), the inhibition was 9.94%.

As to `Cn1cccc1C(=O)N1CCc2ccccc2C1`, the inhibition is -2.44%.

For the compound `CCC(C)C(NC(=O)C1CCC(=O)N1C(=O)OCc1ccccc1)C(=O)NC(C(=O)N1CCCC1C(N)=O)C(C)CC` (stereo unspecified), the inhibition was 5.74%.

As to `O=C(CCC1CCCCC1)Nc1cc(C(F)(F)F)ccc1N1CCOCC1`, the inhibition is 10.2%.

Turning to `O=C(NCc1ccccc1CN1CCCC1)C1CCN(S(=O)(=O)c2ccc(Cl)cc2)CC1`, the inhibition was 1.2%.

As to `COc1ccccc1NC(=O)N(O)C1(C#N)CCCCC1`, the inhibition is 4.25%.

Take `CC(=O)N1CCCc2cc(S(=O)(=O)N3CCCC(C(=O)N4CCN(c5cccc(Cl)c5)CC4)C3)ccc21` (stereo unspecified): the inhibition is 39.3% (active).

As for `CCN(CC)c1ccc(NC(=O)CN2CCN(c3ccccn3)CC2)cc1`, the inhibition was 1.09%.

In the case of `O=S(=O)(Nc1ccc(O)c2ccccc12)c1ccc(OC(F)(F)F)cc1`, the inhibition was 7.68%.

Regarding `COc1ccc(OCCCCN2CCC(C)CC2)cc1`, the inhibition was 5.32%.

For `COc1ccc(C(CNC(=O)c2cccc(S(=O)(=O)Nc3ccc(Br)cc3)c2)N(C)C)cc1` (stereo unspecified), the inhibition was 5.55%.

Consider `CC1CC(NC(=O)/C(C#N)=C/c2ccc[nH]2)CC(C)(C)C1` (stereo unspecified), for which the inhibition was 1.56%.

With `O=C(O)C(c1cccs1)C1(O)CCCCC1` (stereo unspecified), the inhibition was 9.55%.

Consider `CCOC(=O)c1c(S(=O)(=O)Nc2ccc(CN3CCC(C)CC3)cc2)c(C)n(C)c1C`, for which the inhibition was 0.52%.

On to `O=C(c1cc(COc2c(F)cccc2F)on1)N1CCSCC1`, for which the inhibition is -3.86%.

Consider `CC(C)(C)S(=O)(=O)N1Cc2cc(CO)cc(CCO)c2[C@H]1CCO`, for which the inhibition is -3.33%.

For the compound `CCN(CC)S(=O)(=O)c1ccc(N(C)CCc2ccc(OC)c(OC)c2)nc1`, the inhibition is 3.43%.

`COc1ccc(S(=O)(=O)N2CCCC(C(=O)N3CCN(C)CC3)C2)cc1C` (stereo unspecified): the inhibition was 10.1%.

For `CC(C)c1ccc2oc(=O)cc(CN3CCN(Cc4ccccc4)CC3)c2c1`, the inhibition was 27.9% (active).

With `CCOc1ccc(-n2c(N)c(C(=O)NCC3CCCO3)sc2=S)cc1` (stereo unspecified), the inhibition was 3.05%.

With `CC(C[N+](C)(C)C)OC(N)=O` (stereo unspecified), the inhibition is 74.8% (active).

On to `CN1CCN(S(=O)(=O)c2cccc(C(=O)N3CCc4ccccc43)c2)CC1`, for which the inhibition is 5.4%.

As to `COc1ccc2c(c1)[C@H]1[C@H](CO2)[C@H](c2ccccc2)[C@]2(C)C(=O)Nc3cc(F)c(F)cc3C(=O)N12`, the inhibition was 11.7%.

Take `O=C(NC(=S)Nc1ccc(Cl)cc1Cl)C1CC1`: the inhibition is 6.51%.

With `CC/C(=C\c1ccc(Cl)cc1)c1ccncc1`, the inhibition is 4.13%.

In the case of `COc1cc(C(=O)NCc2nnc(SCC(=O)Nc3nc4ccc(C)cc4s3)o2)cc(OC)c1OC`, the inhibition is -2.26%.

For `COc1ccccc1CNC(=O)COn1nnc2ccc(S(=O)(=O)N3CCOCC3)cc21`, the inhibition is 4.42%.

In the case of `Cc1ccc(NC(=O)c2sccc2C)cc1[N+](=O)[O-]`, the inhibition is 10.3%.

Regarding `CC(C)C(=O)Nc1ccc2c3c(cccc13)CC2`, the inhibition was -8.88%.

Turning to `COc1ccccc1NC(=S)N1CCN(C(c2ccccc2)c2ccccc2)CC1`, the inhibition was 32.8% (active).

On to `Nc1c(C(=O)c2cccs2)sc2nsc(SCCN3CCCCC3)c12`, for which the inhibition is 47.4% (active).

Consider `Cc1c(-c2ccccc2)nc(N)c(C#N)c1-c1cccs1`, for which the inhibition was 8.1%.

Regarding `O=C(c1ccc2c(c1)C(=O)N(Cc1ccncc1)C2=O)N1CCN(S(=O)(=O)c2ccc(OC(F)(F)F)cc2)CC1`, the inhibition is 11.6%.

As for `CCCCCCCCCCOC(=O)Cn1c(COc2cccc(OC)c2)[n+](C)c2ccccc21`, the inhibition is 31% (active).

For the compound `CSc1cccc(NC(=S)N(C(C)C)C(C)c2ccccn2)c1` (stereo unspecified), the inhibition was 4.26%.

For `O=C(COc1ccc(F)cc1Br)NCC1COc2ccccc2O1` (stereo unspecified), the inhibition was -3.52%.

With `CN(Cc1cn(Cc2ccc(C(F)(F)F)cc2)nn1)C1CN(Cc2cn(Cc3ccc(C(F)(F)F)cc3)nn2)S(=O)(=O)C1` (stereo unspecified), the inhibition was 28.6% (active).

`Nc1nnc(SCC(=O)NC2CCCc3ccccc32)s1` (stereo unspecified): the inhibition was 2.63%.

For the compound `Cc1ccc(S(=O)(=O)N2CCC(N3CCCCCC3)CC2)cc1`, the inhibition was 6.92%.

On to `C[C@@H]1CC[C@@]2(OC1)O[C@H]1C[C@H]3[C@@H]4CC=C5C[C@@H](O)[C@H](O)C[C@]5(C)C4CC[C@]3(C)[C@H]1[C@@H]2C` (stereo partly specified), for which the inhibition is -3.19%.

For the compound `CCCC(C(=O)OCCN(CC)CC)(c1ccccc1)c1ccccc1`, the inhibition is 48.8% (active).

In the case of `CCc1ccccc1NC(=O)NCCN1CCCCC1`, the inhibition is -5.44%.

With `CC(=O)Oc1ccc(C(=O)Nc2nccs2)cc1`, the inhibition was -0.3%.

As for `Cc1cc(N2CCCC2)ccc1NC(=O)COc1ccc(Cl)cc1`, the inhibition was -1.18%.

Regarding `NC1=NC[C@@H](Cc2ccc(O)cc2)N1CC1CCCCC1`, the inhibition was 9.28%.

As for `COc1cc(C(=O)N2CCOC23CCN(Cc2ccccc2)CC3)cc(OC)c1OC`, the inhibition was 4.88%.

Regarding `Cc1ccc(C)n1-c1ccncc1`, the inhibition is 2.29%.

Regarding `CCC(=O)N1CCN=C1SCc1ccc(F)cc1`, the inhibition was 5.93%.

With `O=C(CC(O)(C(F)(F)F)C(F)(F)F)Nc1ccc(Cl)c(Cl)c1`, the inhibition is 17.8%.

`CC(=O)CC(CC(=O)NC1CCCCC1)c1ccccc1` (stereo unspecified): the inhibition is 8.42%.

On to `CC(C)S(=O)(=O)c1csc(NC(=O)Nc2ccc(Cl)cc2)c1Cl`, for which the inhibition was 37.3% (active).

`CC(CN1CCCCC1)c1ccccc1` (stereo unspecified): the inhibition was 2.28%.

`CCCCn1nnnc1C(c1cccc(OC)c1OC)N1CCN(C/C=C/c2ccccc2)CC1` (stereo unspecified): the inhibition was 47% (active).

Consider `CCOc1ccc(CCN2C(=S)N([C@@H](CC(C)C)CN3CCC[C@@H]3CN3C(=S)NC[C@@H]3Cc3ccc(O)cc3)C[C@@H]2Cc2ccc(O)cc2)cc1`, for which the inhibition was 0.29%.

For `COc1ccccc1NC(=O)CSc1nnc(-c2ccoc2C)n1CCc1ccccc1`, the inhibition was 6.68%.

For the compound `Cc1cc(-c2ccc(S(=O)(=O)N3CCN(c4cccc(C(F)(F)F)c4)CC3)s2)on1`, the inhibition is 53.9% (active).

With `Cc1ccc(NC2=C(Cl)C(=O)OC2OC(=O)c2ccccc2C)cc1` (stereo unspecified), the inhibition is 5.07%.

For `C[C@H](NC(=O)c1[nH]cnc1C(=O)Nc1nccs1)c1ccccc1`, the inhibition was 11.9%.

With `COc1ccc(OCCNS(=O)(=O)Cc2ccccc2)cc1`, the inhibition was 4.63%.

`O=[N+]([O-])c1ccc(N2CCN(c3ccc(F)cc3)CC2)cn1`: the inhibition is 8.5%.

Regarding `Cc1ccc(NC(=O)OCCNC(=O)c2ccncc2)cc1`, the inhibition is 50% (active).

On to `COc1cccc(/C=C2\SC(=N)N(c3ccc(F)cc3)C2=O)c1`, for which the inhibition is 11%.

On to `COCCn1nnnc1C(c1ccccc1Cl)N1CCN(c2ccccc2OC)CC1` (stereo unspecified), for which the inhibition is -11.5%.

For `COc1ccc(Cn2cc(CN3CCS(=O)(=O)N(Cc4ccc(-c5cccc(Cl)c5)cc4)C(C)C3=O)nn2)cc1` (stereo unspecified), the inhibition is -2.91%.

For the compound `C=CCCN(Cc1ccccc1)S(=O)(=O)c1ccccc1Br`, the inhibition was 13.3%.

Consider `Cc1cc(C(F)(F)F)nn1CC(=O)N1CCCC1`, for which the inhibition was -0.38%.

Regarding `c1ccc2c(c1)CSc1sccc1C2=C1CCNCC1`, the inhibition is 99% (active).

Turning to `CN(c1ccccc1)S(=O)(=O)c1cccc(C(=O)NNC(=O)c2ccncc2)c1`, the inhibition is 1.22%.

`O=S1(=O)CC/C(=N\Nc2ccc(F)cc2)c2ccsc21`: the inhibition is -3.05%.

Turning to `Clc1ccc(C[n+]2cc(-c3ccc(Cl)cc3)n3c2CCC3)cc1`, the inhibition is 32.4% (active).

On to `CCC(C)(C)NC(=O)CN(C(=O)CCC(=O)Nc1cc(C)ccn1)c1ccc2c(c1)OCCO2`, for which the inhibition was -0.46%.

As to `COc1cc(C)nc(N2CCCC(C(=O)NCC(C)C)C2)n1` (stereo unspecified), the inhibition is -3.29%.

Consider `CN1CCC(=NNC(=O)c2ccc(N(Cc3ccc(Cl)cc3)S(C)(=O)=O)cc2)CC1`, for which the inhibition is -3.74%.

Turning to `Cc1ccccc1NS(=O)(=O)CCCCC(Cl)(Cl)Cl`, the inhibition is 3.5%.

Consider `O=C(c1ccccc1)C(O)(CN1CCCCC1)c1ccccc1` (stereo unspecified), for which the inhibition is 8.34%.

`O=C(NC1=CC(=O)c2ccccc2C1=O)c1ccccc1`: the inhibition was 36.2% (active).

Take `CC(C)c1ccc(/C=C2\NC(=O)NC2=O)cc1`: the inhibition was -18.6%.

Take `Cc1ccc(C(=O)N2CCCc3ccccc32)c(Cl)c1`: the inhibition is 16.7%.

As to `CCc1noc(C)c1C(=O)Oc1ccc(N(C)S(=O)(=O)c2ccc(C)c(C)c2)cc1`, the inhibition is 11.9%.

On to `CCOc1ccc(C(C)=O)cc1CSc1nnc(-c2ccncc2)n1CCOC`, for which the inhibition was 12%.
